Reference: PubChem BioAssay (NCATS)
Where “and” joins values, the source holds several entries; their conditions need not be identical. Identical values can stand only once. Results filed as inconclusive are left out. Calls of active or inactive are those of the source. Unless noted, the call rests on the fitted dose curve; in most records, active means well fitted curve in the direction sought with a large enough effect; inconclusive means small, poorly fitted or top-dose-only effect, or another doubt; inactive means no such curve, though single readings can be large; an effect the other way counts as inactive or inconclusive.

Experiments:
[1] = Cell Viability - BJ (AID 421; calls by dose curve;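 further: potency means the concentration at half of the fitted maximal effect; cells exposed to compound for 40 hours at 37 °C before readout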); details: BJ fibroblast viability, qHTS
Method in brief: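 Cytotoxicity as drop in intracellular ATP (CellTiter-Glo, 20 min RT) after 40 hr compound exposure of BJ fibroblasts at 37 °C. Titrations scaled between DMSO and 100 uM tamoxifen, Hill-fitted for AC50.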

[2] = Cell Viability - Jurkat (AID 426;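 active means dose-dependent loss of cell ATP signal giving a full or clear fitted curve, ranked by lower potency value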;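 further: potency means the concentration at half of the fitted maximal effect; cells exposed to compound for 40 hours at 37 °C before ATP read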); details: qHTS
Method in brief: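 Cells of the human T-cell leukemia line Jurkat (E6-1) are seeded at 5000 per well, treated with compound across a concentration range for 40 hours at 37 °C, then lysed with CellTiter-Glo; luminescence reports ATP.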

[3] = Cell Viability - Hek293 (AID 427;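 active means compounds whose dose-response curve shows a full or clear partial loss of cell viability, called from curve shape rather than a numeric limit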;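 further: potency means the concentration at half of the fitted maximal effect; cells exposed to compound for 40 hours at 37 °C before reading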); details: qHTS
Method in brief: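 Luminescent ATP content (CellTiter-Glo, 20 min at room temperature) was measured after a 40 hr, 37 °C compound exposure of HEK293 cells. AC50 values came from Hill-equation fits of qHTS concentration-response data normalized to DMSO and 100 uM tamoxifen.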

[4] = Cell Viability - HepG2 (AID 433; calls by dose curve;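 further: potency means the concentration at half of the fitted maximal effect; potency for ATP loss meaning cytotoxicity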); details: qHTS
Method in brief: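 Cytotoxicity read as ATP loss (CellTiter-Glo luminescence) after 40 hr compound exposure of HepG2, 1500 cells/well, 37 °C. AC50 by Hill equation; 0% set by DMSO, 100% inhibition by 100 uM tamoxifen.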

[5] = Cell Viability - SK-N-SH (AID 435; calls by dose curve; further: potency means the concentration at half of the fitted maximal effect); details: SK-N-SH neuroblastoma cell viability qHTS
Method in brief: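 qHTS cytotoxicity: CellTiter-Glo ATP luminescence after 40 h compound exposure of human neuroblastoma SK-N-SH cells at 37 °C. AC50 derived by Hill-equation fitting, with DMSO as basal and 100 uM tamoxifen as full inhibition.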

[6] = Cell Viability - Renal Proximal Tubule (AID 545); details: renal proximal tubule cells viability; series mostly up to 91.7 µM;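 further: 0% = DMSO only and -100% = 100 µM tamoxifen; nearly all actives have a fitted effect of over 40% in size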
Method in brief: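 Viability taken as intracellular ATP (CellTiter-Glo luminescence) after 40 hr, 37 °C compound treatment of primary proximal tubule cells from rat kidney, 1000 cells/well; Hill-equation fits of qHTS concentration-response data gave AC50.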

[7] = Cellular Toxicity (caspase-3) MRC-5 (AID 659); details: MRC-5 cells, luminescence, normalized: DMSO 0%, 10 µM staurosporine 100%; series mostly up to 91.7 µM
Method in brief: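 Apoptosis readout in MRC-5 cells: luciferase light generated after caspase 3/7 cleaves a peptide-aminoluciferin substrate, measured post 16 hr compound incubation at 37 °C.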

[8] = Cellular Toxicity (caspase-3) N2a (AID 665); details: N2a cells, luminescence, normalized: DMSO 0%, 10 µM staurosporine 100%; series mostly up to 92.2 µM;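 further: compound exposure lasted 16 h at 37 °C before readout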
Method in brief: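 Caspase-3/7 activation, measured as increased luminescence from aminoluciferin release, is quantified in mouse N2a cells exposed to compounds for 16 h. Values are normalized to DMSO and 10 uM staurosporine, with AC50 derived by Hill modelling.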

[9] = Cellular Toxicity (caspase-3) Renal Proximal Tubule (AID 667); details: renal proximal tubule cells; series mostly up to 91.7 µM;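 further: cells exposed to compound for 16 hours at 37 °C before detection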
Method in brief: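 Caspase 3/7 activation measured by luminescent aminoluciferin release in primary rat proximal tubule cells after 16 hr compound exposure at 37 °C. AC50 from Hill-fitted concentration-response, scaled between DMSO and 10 uM staurosporine.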

[10] = MultiTox-Fluor Cytotoxicity Assay - LYMP1-002 - Live Cells (AID 955); details: LYMP1-002 lymphoblastoid live-cell protease fluorescence viability; series mostly up to 46.1 µM; further: on the % scale 0 is the no-effect control and ±100 the full control effect
Method in brief: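 Cells were seeded at 2500 per well and incubated 5 hr. Compounds were then added for 16 hr at 37 C, followed by MultiTox-Fluor reagent for 60 min at room temperature and fluorescence reading of viable-cell protease signal.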

[11] = MultiTox-Fluor Cytotoxicity Assay - LYMP1-003 - Live Cells (AID 962); details: LYMP1-003 lymphoblastoid cells, MultiTox-Fluor live-cell protease fluorescence; series mostly up to 92.2 µM;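 further: 0% = DMSO only and full loss = 92 µM tetraoctylammonium bromide; cytotoxic hits lower the live-cell protease signal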
Method in brief: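 Acute cytotoxicity is scored as a drop in live-cell protease activity in human lymphoblastoid LYMP1-003 cells after 16 hr compound exposure at 37 C. AC50 values come from Hill-equation modelling of concentration-response data.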

[12] = Cell Viability - LYMP1-003 - Assay at 24 hr (AID 963); details: LYMP1-003 lymphoblastoid cell viability; series mostly up to 92.2 µM;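 further: plate controls were DMSO only for no effect and tetraoctylammonium bromide positive control for full effect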
Method in brief: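 Cytotoxicity is scored as a concentration-dependent fall in ATP-linked luciferase signal in human lymphoblastoid LYMP1-003 cells treated 24 hr at 37 C in complete culture medium.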

[13] = Cell Viability - LYMP2-021 (AID 974); details: LYMP2-021 lymphoblastoid cells viability; series mostly up to 92.2 µM;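 further: compound exposure lasts 24 hours at 37 °C; on the % scale 0 is the no-effect control and ±100 the full control effect; nearly all actives have a fitted effect of over 55% in size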
Method in brief: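 Loss of cellular ATP, measured with a luciferase-based CellTiter-Glo readout, serves as the toxicity signal in human lymphoblastoid cells treated for 24 hours at 37 C. Potency is reported as AC50 from a standard Hill model.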

[14] = Cell Viability - LYMP2-007 (AID 979); details: LYMP2-007 lymphoblastoid cell viability; series mostly up to 92.2 µM;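 further: cells exposed to compound for 24 h before reading; 0% = DMSO only and the negative end = 92 µM tetraoctylammonium bromide; nearly all actives have a fitted effect of over 60% in size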
Method in brief: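 Cells are seeded at 2500 per well and rested 5 hr. Compounds are then added over a concentration series for 24 hr at 37 C. CellTiter-Glo is added for 30 min at room temperature before luminescence reading.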

[15] = Cell Viability - LYMP2-016 (AID 984); details: LYMP2-016 lymphoblastoid cell viability, qHTS; series mostly up to 92.2 µM;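 further: cells exposed to compound for 24 hours at 37 °C; on the % scale 0 is the no-effect control and ±100 the full control effect; nearly all actives have a fitted effect of over 55% in size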
Method in brief: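 Cytotoxicity was scored by luminescent ATP content (CellTiter-Glo) after 24 h compound exposure at 37 C of a human lymphoblastoid line at 2500 cells/well. Concentration-response data were fitted to the Hill equation for AC50.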

[16] = Cell Viability - LYMP2-018 (AID 985); details: LYMP2-018 lymphoblastoid cells, viability (qHTS); series mostly up to 92.2 µM;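 further: compound exposure lasted 24 hr at 37 °C; plate controls were DMSO only for no effect and tetraoctylammonium bromide at 92 µM for full effect; nearly all actives have a fitted effect of over 50% in size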
Method in brief: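 Seed 2500 lymphoblastoid cells per well, incubate 5 hr at 37 C, add compound and incubate 24 hr at 37 C, add CellTiter-Glo, wait 30 min at room temperature, then read luminescence.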

[17] = Cell Viability - LYMP2-020 (AID 986); details: series mostly up to 92.2 µM;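 further: plate controls were DMSO only for no effect and tetraoctylammonium bromide at 92 µM for full effect; nearly all actives have a fitted effect of over 55% in size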
Method in brief: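 Seed 2500 cells per well and incubate 5 hr at 37 C. Add compounds at a concentration series and incubate 24 hr at 37 C. Add CellTiter-Glo, wait 30 min at RT, read luminescence, and fit a Hill curve for AC50.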

[18] = qHTS Assay for Identification of Small Molecule Inducers of Hypoxia Response (AID 2120; active means well fitted curve in the direction sought with a large enough effect in the signal ratio, with a control signal flat, not every such curve was filed as active; the % refers to the signal ratio; further: 0% is about no effect); details: hypoxia response reporter cells, beta-lactamase ratio readout; series mostly up to 104 µM
Method in brief: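 Cell-based qHTS for reporter induction: hypoxia response element controlled beta-lactamase in ME-180 cells. Compounds incubated 17 h at 37 degrees C; activity from blue/green (460/530 nm) ratio, inducers ranked by AC50.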

[19] = qHTS assay for small molecule agonists of the antioxidant response element (ARE) signaling pathway measured by Nrf2-dependant transcriptional activity - cell viability counter screen (AID 720653; active means well fitted curve in the direction sought with a large enough effect in the repeat runs; an effect the other way counts as inactive or inconclusive; further: on the % scale 0 is the no-effect control and ±100 the full control effect); details: ARE-bla HepG2 viability, CellTiter-Glo ATP luminescence, 16 h; stronger effect = lower value
Method in brief: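 ARE-bla HepG2 cells (2,000/well) rested 5 hrs at 37C/5% CO2, then exposed to compounds in DMSO for 16 hrs. Viability was read in the same wells as intracellular ATP by luminescence, 30 min at room temperature after reagent addition.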

[20] = qHTS assay for cell viability of HEK293 cells (AID 743288); details: ATP luminescence (CellTiter-Glo), 18 h, stronger effect = lower value; further: on the % scale 0 is the no-effect control and ±100 the full control effect; nearly all actives have a fitted effect of over 50% in size
Method in brief: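 Readout is luciferase-coupled ATP content (CellTiter-Glo luminescence, 30 min room temperature) as a measure of metabolically competent cells. Parental HEK293 cells were plated 5 h or more before compound addition, then treated 18 h at 37 C.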

Clc1cccc(Cl)c1Cl
inactive: Potency [1] > 92 µM | Potency [2] > 92 µM | Potency [3] > 92 µM | Potency [4] > 92 µM | Potency [5] > 92 µM | outcome [6] | outcome [7] | outcome [8] | outcome [9] | outcome [10] | outcome [11] | outcome [12] | Potency [13] | Potency [14] | Potency [15] | Potency [16] | Potency [17] | Potency [18] | max response [19] -3.73% and 1.34% | max response [20] -5.25% and -0.775%

CN(C)N=O
inactive: Potency [1] > 92 µM | Potency [2] > 92 µM | Potency [3] > 92 µM | Potency [4] > 92 µM | Potency [5] > 92 µM | outcome [6] | outcome [7] | outcome [8] | outcome [9] | outcome [10] | outcome [11] | outcome [12] | Potency [13] | Potency [14] | Potency [15] | Potency [16] | Potency [17] | Potency [18] | max response [19] -2.49% | max response [20] -0.309%

CC12CC1(C)C(=O)N(c1cc(Cl)cc(Cl)c1)C2=O (stereo not given)
inactive: Potency [1] > 92 µM | Potency [2] > 92 µM | Potency [3] > 92 µM | Potency [4] > 92 µM | Potency [5] > 92 µM | outcome [6] | outcome [7] | outcome [8] | outcome [9] | outcome [10] | outcome [11] | outcome [12] | Potency [13] | Potency [14] | Potency [15] | Potency [16] | Potency [17] | Potency [18] | max response [19] -1.37% and -4.13% | max response [20] 5.03% and -17.6%

c1ccc(P(c2ccccc2)c2ccccc2)cc1
inactive: Potency [1] > 92 µM | Potency [2] > 92 µM | Potency [3] > 92 µM | Potency [4] > 92 µM | Potency [5] > 92 µM | outcome [6] | outcome [7] | outcome [8] | outcome [9] | outcome [10] | outcome [11] | outcome [12] | Potency [13] | Potency [14] | Potency [15] | Potency [16] | Potency [17] | Potency [18] | max response [19] -10.4% | max response [20] -11.3%

Oc1cccc(Cl)c1Cl
inactive: Potency [1] > 92 µM | Potency [2] > 92 µM | Potency [3] > 92 µM | Potency [4] > 92 µM | Potency [5] > 92 µM | outcome [6] | outcome [7] | outcome [8] | outcome [9] | outcome [10] | outcome [11] | outcome [12] | Potency [13] | Potency [14] | Potency [15] | Potency [16] | Potency [17] | Potency [18] | max response [19] 0.417% | max response [20] -3.83%

O=c1ccc(=O)[nH][nH]1
inactive: Potency [1] > 92 µM | Potency [2] > 92 µM | Potency [3] > 92 µM | Potency [4] > 92 µM | Potency [5] > 92 µM | outcome [6] | outcome [7] | outcome [8] | outcome [9] | outcome [10] | outcome [11] | outcome [12] | Potency [13] | Potency [14] | Potency [15] | Potency [16] | Potency [17] | Potency [18] | max response [19] 27.2% and 14.4% | max response [20] 3.74% and 5.95%

CC(=O)CCC(C)=O
inactive: Potency [1] > 92 µM | Potency [2] > 92 µM | Potency [3] > 92 µM | Potency [4] > 92 µM | Potency [5] > 92 µM | outcome [6] | outcome [7] | outcome [8] | outcome [9] | outcome [10] | outcome [11] | outcome [12] | Potency [13] | Potency [14] | Potency [15] | Potency [16] | Potency [17] | Potency [18] | max response [19] 0.0815% | max response [20] -8.83%

Cl/C=C/CCl
inactive: Potency [1] > 92 µM | Potency [2] > 92 µM | Potency [3] > 92 µM | Potency [4] > 92 µM | Potency [5] > 92 µM | outcome [6] | outcome [7] | outcome [8] | outcome [9] | outcome [10] | outcome [11] | outcome [12] | Potency [13] | Potency [14] | Potency [15] | Potency [16] | Potency [17] | Potency [18] | max response [19] -1.22% | max response [20] 2.26%
